Consider 9 molecules from PubChem BioAssay (Tox21).

Results filed as inconclusive are left out. Values without a mark were called inactive. The source made the active and inactive calls. Unless noted, the call rests on the fitted dose curve; in most records, active means well fitted curve in the direction sought with a large enough effect in the repeat runs; inconclusive means weak or mixed curves; inactive means no such curve, though single readings can be large; an effect the other way counts as inactive or inconclusive.

Experiment [1] can be described thus: qHTS assay to identify aromatase inhibitors - cell viability counter screen (AID 743084).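 Further: cells stimulated with testosterone during compound exposure; nearly all actives have a fitted effect of over 55% in size.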 In general terms: Quantitative high-throughput screening tests each substance at several concentrations.
For experiment [2], the target named is Aryl hydrocarbon receptor (Homo sapiens) (UniProt P35869). Kind of experiment: qHTS assay to identify small molecule that activate the aryl hydrocarbon receptor (AhR) signaling pathway (AID 743085). Further: nearly all actives have a fitted effect of over 15% in size. Further: potency means the concentration at half of the fitted maximal effect.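 On activation: HG2L7.5c1 human HepG2 liver cells with stably integrated DRE-driven firefly reporter; series mostly up to about 70 µM.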 The gist of the method: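 Stably transfected human liver carcinoma cells (HG2L7.5c1; 20 DRE-firefly luciferase) were incubated 5 h, dosed, and kept 24 h at 37C. Agonism was scored from increased luciferase luminescence.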
Chain of Aryl hydrocarbon receptor (Homo sapiens) (P35869 whole entry, looked up): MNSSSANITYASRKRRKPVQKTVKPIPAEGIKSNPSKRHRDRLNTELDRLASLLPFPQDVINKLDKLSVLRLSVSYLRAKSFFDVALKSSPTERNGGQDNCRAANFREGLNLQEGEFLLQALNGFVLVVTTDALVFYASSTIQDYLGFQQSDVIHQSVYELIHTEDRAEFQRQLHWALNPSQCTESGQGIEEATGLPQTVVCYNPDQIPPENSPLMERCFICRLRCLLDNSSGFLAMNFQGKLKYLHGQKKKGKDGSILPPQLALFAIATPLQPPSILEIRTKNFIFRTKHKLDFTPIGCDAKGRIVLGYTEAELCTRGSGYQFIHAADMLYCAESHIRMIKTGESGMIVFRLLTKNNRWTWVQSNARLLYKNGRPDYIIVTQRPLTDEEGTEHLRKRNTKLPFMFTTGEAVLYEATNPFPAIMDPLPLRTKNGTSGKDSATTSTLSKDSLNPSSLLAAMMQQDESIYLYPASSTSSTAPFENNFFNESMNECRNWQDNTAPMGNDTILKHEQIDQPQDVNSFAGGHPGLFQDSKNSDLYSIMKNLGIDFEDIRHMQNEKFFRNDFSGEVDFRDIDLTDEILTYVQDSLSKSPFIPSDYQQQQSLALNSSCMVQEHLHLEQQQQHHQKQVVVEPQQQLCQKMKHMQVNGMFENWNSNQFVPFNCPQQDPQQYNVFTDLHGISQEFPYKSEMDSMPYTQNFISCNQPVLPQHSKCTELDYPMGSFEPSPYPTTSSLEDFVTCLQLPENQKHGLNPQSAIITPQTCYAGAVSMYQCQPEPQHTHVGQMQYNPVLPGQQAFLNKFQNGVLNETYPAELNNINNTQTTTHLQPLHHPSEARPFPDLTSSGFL

Experiment [3] can be described thus: qHTS assay to identify small molecule that activate the aryl hydrocarbon receptor (AhR) signaling pathway - cell viability counter screen (AID 743086).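 Further: HepG2 liver cells carrying the AhR DRE luciferase reporter; series mostly up to about 70 µM; nearly all actives have a fitted effect of over 45% in size.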 The gist of the method: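 HepG2-AhR-luc (HG2L7.5c1) cells, 4000/well, treated 24 h at 37 C with compound; viability measured as CellTiter-Fluor fluorescence after 30 min in the same wells as the luciferase read.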

For experiment [4], the target named is Peroxisome proliferator-activated receptor gamma (Homo sapiens) (UniProt P37231). Kind of experiment: qHTS assay to identify small molecule agonists of the peroxisome proliferator-activated receptor gamma (PPARg) signaling pathway (AID 743094; active means well fitted activation curve with a large enough effect in the signal ratio in the repeat runs, not every such curve was filed as active; the % refers to the signal ratio). The gist of the method: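 Following 5 h plating at 37C, PPARg-bla HEK293H cells receive compound or DMSO for 17 h; fluorescence intensity is recorded after LiveBLAzer B/G loading for 1 h at room temperature.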
Chain of Peroxisome proliferator-activated receptor gamma (Homo sapiens) (P37231 whole entry, looked up): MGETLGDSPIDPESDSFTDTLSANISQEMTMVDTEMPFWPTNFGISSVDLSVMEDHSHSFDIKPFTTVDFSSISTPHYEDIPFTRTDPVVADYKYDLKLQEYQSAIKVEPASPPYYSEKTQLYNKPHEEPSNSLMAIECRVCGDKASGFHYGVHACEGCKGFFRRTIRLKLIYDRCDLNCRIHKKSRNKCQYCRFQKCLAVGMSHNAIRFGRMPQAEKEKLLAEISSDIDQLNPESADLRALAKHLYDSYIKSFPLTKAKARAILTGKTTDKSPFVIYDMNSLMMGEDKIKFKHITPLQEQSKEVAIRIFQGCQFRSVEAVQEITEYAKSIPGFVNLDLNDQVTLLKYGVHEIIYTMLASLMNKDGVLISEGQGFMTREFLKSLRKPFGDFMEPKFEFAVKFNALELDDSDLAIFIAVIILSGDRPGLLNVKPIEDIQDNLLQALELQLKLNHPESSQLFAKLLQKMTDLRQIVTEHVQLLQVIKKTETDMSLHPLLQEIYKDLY

Experiment [5] in a line: qHTS assay for small molecule agonists of the antioxidant response element (ARE) signaling pathway (AID 743202; active means well fitted activation curve with a large enough effect in the signal ratio in the repeat runs, not every such curve was filed as active; the % refers to the signal ratio). The gist of the method:
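Agonist mode reporter screen: HepG2 cells with ARE-controlled beta-lactamase are incubated with test compounds for 16 h at 37 C, and beta-lactamase activity is measured as fluorescence of cleaved B/G FRET substrate.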

Experiment [6] can be described thus: qHTS assay for small molecule agonists of the antioxidant response element (ARE) signaling pathway - cell viability counter screen (AID 743203; calls by dose curve; further: nearly all actives have a fitted effect of over 55% in size). Summed up:
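Compounds in DMSO were pinned onto ARE-bla HepG2 cells plated 5 hrs earlier at 2,000 cells/well. Sixteen hours later at 37C/5% CO2, CellTiter-Glo was added and luminescence measured after 30 min at room temperature.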

The nature of experiment [7]: qHTS assay for small molecule activators of the heat shock response signaling pathway - cell viability counter screen (AID 743209). Further: nearly all actives have a fitted effect of over 50% in size. The gist of the method:
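Counter screen for cytotoxicity in HeLa HSE-bla reporter cells. Treatment was 5 h at 37 C; viability was detected by luminescent ATP assay (CellTiter-Glo) in the same wells as the beta-lactamase read.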

Experiment [8] can be described thus: qHTS assay for small molecule activators of the heat shock response signaling pathway (AID 743210; active means well fitted activation curve with a large enough effect in the signal ratio in the repeat runs, with a control signal flat, not every such curve was filed as active; the % refers to the signal ratio;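 further: HeLa cells with beta-lactamase reporter driven by heat shock elements; series mostly up to about 63 µM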). Summed up:
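Quantitative high-throughput format using an engineered HeLa line in which heat shock response elements drive beta-lactamase; after 5 h with compound, cells received a B/G FRET substrate and fluorescence was read.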

A short description of experiment [9]: qHTS assay to identify small molecule agonists of the peroxisome proliferator-activated receptor delta (PPARd) signaling pathway - cell viability counter screen (AID 743211). Further: nearly all actives have a fitted effect of over 55% in size. Summed up: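 In the same wells used for beta-lactamase reporter measurement, cytotoxicity is scored by CellTiter-Glo. HEK293H PPARd-bla cells receive compound for 17 h at 37C following a 5 h settling period.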

The target in experiment [10] is Peroxisome proliferator-activated receptor delta (Homo sapiens) (UniProt Q03181). Description: qHTS assay to identify small molecule agonists of the peroxisome proliferator-activated receptor delta (PPARd) signaling pathway (AID 743212; calls by dose curve;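 further: HEK293H cells with PPARd UAS beta-lactamase reporter GeneBLAzer system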). The gist of the method: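 Quantitative high-throughput agonist screen in a HEK293H beta-lactamase reporter line under UAS control. Compounds in DMSO, at 37 C. Fluorescence read after 2 h with FRET substrate at room temperature.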
Chain of Peroxisome proliferator-activated receptor delta (Homo sapiens) (Q03181 whole entry, looked up): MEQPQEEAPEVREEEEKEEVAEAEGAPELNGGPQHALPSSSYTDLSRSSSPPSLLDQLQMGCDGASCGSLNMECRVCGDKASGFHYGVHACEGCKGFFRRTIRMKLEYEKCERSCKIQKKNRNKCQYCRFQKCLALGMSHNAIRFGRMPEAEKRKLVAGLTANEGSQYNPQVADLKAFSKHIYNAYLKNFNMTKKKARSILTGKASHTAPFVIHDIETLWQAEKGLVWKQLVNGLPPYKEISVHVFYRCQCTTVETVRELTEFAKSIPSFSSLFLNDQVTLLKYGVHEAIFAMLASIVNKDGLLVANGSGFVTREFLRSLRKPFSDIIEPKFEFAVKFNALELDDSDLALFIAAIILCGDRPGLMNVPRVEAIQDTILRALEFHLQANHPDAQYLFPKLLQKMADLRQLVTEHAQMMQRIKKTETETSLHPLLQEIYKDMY

Experiment [11] is described as follows: qHTS assay to identify small molecule antagonists of the peroxisome proliferator-activated receptor delta (PPARd) signaling pathway - cell viability counter screen (AID 743213). Further: nearly all actives have a fitted effect of over 50% in size. The gist of the method:
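HEK293H PPARd UAS-bla cells, 5 h pre-incubation, compound + L165041 300 nM final, 17 h 37 C; B/G FRET substrate 2 h RT; then CellTiter-Glo 30 min RT, luminescence.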

The target of experiment [12] is Peroxisome proliferator-activated receptor delta (Homo sapiens) (UniProt Q03181). Kind of experiment: qHTS assay to identify small molecule antagonists of the peroxisome proliferator-activated receptor delta (PPARd) signaling pathway (AID 743215; active means well fitted inhibition curve with a large enough effect in the signal ratio in the repeat runs, not every such curve was filed as active; the % refers to the signal ratio;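 further: cells stimulated with agonist L165041 at 300 nM final during compound exposure; series mostly up to about 62 µM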). The gist of the method: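 With L165041 present at 300 nM final, compounds were incubated 17 h at 37 C on PPARd UAS-bla HEK293H cells. A FRET-based beta-lactamase substrate was then applied for 2 h at room temperature and fluorescence intensity recorded.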

Experiment [13] can be described thus: qHTS assay to identify small molecule antagonists of the farnesoid-X-receptor (FXR) signaling pathway - cell viability counter screen (AID 743221; active means well fitted cell-killing curve with a large enough effect in the repeat runs, not every such curve was filed as active; further: nearly all actives have a fitted effect of over 50% in size). The gist of the method:
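Here viability was scored by luminescence after CellTiter-Glo addition to wells already read for beta-lactamase. Prior treatment: compound plus CDCA (50 uM final), 16 h, 37 C, HEK 293T FXR-bla cells.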

Experiment [14] can be described thus: qHTS assay to identify small molecule antagonists of the peroxisome proliferator-activated receptor gamma (PPARg) signaling pathway - cell viability counter screen (AID 743194). Further: nearly all actives have a fitted effect of over 55% in size. The gist of the method: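 Cytotoxicity counter screen in PPARg-bla HEK293H cells, same wells as reporter assay. Compounds plus 50 nM rosiglitazone (final) for 17 h at 37 C, then viability read by CellTiter-Glo luminescence.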

The nature of experiment [15]: qHTS assay to identify small molecule agonists of the farnesoid-X-receptor (FXR) signaling pathway - cell viability counter screen (AID 743218). Further: nearly all actives have a fitted effect of over 45% in size. Summed up: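 After 16 h at 37 C with test compounds, FXR-bla HEK 293T cells were given LiveBLAzer B/G substrate for 2 h at RT and then CellTiter-Glo; luminescence was taken after 30 min.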
Experiment [16] addresses Vitamin D3 receptor (Homo sapiens) (UniProt P11473). Description: qHTS assay to identify small molecule agonists of the vitamin D receptor (VDR) signaling pathway (AID 743222; calls by dose curve). Summed up: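 VDR-bla cells were seeded, left 4 h, treated with compounds in DMSO for 16 h, incubated 2 h at RT with B/G FRET substrate, and read for fluorescence.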
For experiment [17] the target is unchanged. Description: qHTS assay to identify small molecule antagonists of the vitamin D receptor (VDR) signaling pathway (AID 743223; active means well fitted inhibition curve with a large enough effect in the signal ratio in the repeat runs, not every such curve was filed as active; the % refers to the signal ratio). Summed up: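 Inhibition of agonist-driven VDR signalling is scored in VDR-bla cells: 3 nM final 1alpha,25-dihydroxyvitamin D3 plus compound, 16 h at 37C, then beta-lactamase detection by FRET substrate fluorescence after 2 h.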

The target in experiment [18] is Bile acid receptor (Homo sapiens) (UniProt Q96RI1). Description: qHTS assay to identify small molecule antagonists of the farnesoid-X-receptor (FXR) signaling pathway (AID 743217; active means well fitted inhibition curve with a large enough effect in the signal ratio in the repeat runs, not every such curve was filed as active; the % refers to the signal ratio). The gist of the method:
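In this cell-based antagonist screen, inhibition of CDCA-driven (50 uM final) UAS-beta-lactamase expression in HEK 293T cells was measured by FRET fluorescence following 16 h compound exposure at 37 °C.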
On the % scale 0 is the no-effect control and ±100 the full control effect.

Chain of Vitamin D3 receptor (Homo sapiens) (P11473 whole entry, looked up): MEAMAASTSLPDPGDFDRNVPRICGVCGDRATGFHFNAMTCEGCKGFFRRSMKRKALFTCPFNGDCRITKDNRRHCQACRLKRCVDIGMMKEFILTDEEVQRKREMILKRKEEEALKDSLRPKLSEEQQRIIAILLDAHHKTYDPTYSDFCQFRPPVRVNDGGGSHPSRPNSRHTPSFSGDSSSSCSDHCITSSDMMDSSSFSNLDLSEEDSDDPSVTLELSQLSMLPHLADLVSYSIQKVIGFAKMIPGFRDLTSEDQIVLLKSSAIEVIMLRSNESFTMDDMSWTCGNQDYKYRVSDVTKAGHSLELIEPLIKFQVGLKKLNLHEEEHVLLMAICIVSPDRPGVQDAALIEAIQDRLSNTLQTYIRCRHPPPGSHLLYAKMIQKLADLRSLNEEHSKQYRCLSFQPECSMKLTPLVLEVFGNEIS
Chain of Bile acid receptor (Homo sapiens) (Q96RI1 whole entry, looked up): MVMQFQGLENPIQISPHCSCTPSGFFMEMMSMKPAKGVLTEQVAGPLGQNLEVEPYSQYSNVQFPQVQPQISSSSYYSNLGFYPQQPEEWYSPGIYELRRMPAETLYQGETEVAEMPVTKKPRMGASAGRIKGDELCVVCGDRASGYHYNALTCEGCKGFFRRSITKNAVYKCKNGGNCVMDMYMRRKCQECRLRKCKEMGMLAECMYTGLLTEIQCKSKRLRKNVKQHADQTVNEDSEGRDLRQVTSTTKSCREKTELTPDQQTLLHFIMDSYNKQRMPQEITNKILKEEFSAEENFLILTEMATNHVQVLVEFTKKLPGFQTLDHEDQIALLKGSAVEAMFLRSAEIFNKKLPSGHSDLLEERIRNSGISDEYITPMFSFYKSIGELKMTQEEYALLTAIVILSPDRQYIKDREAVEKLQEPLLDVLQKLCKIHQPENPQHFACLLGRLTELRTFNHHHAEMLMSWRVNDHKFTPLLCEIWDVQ

Turning to `CC/C=C\C#N`, the Potency entry in experiment [1], in experiment [2], in experiment [3], in experiment [5], in experiment [9] and in experiment [11] was “inactive” each time. For the same molecule, the outcome in experiment [4], in experiment [6], in experiment [7], in experiment [8] and in [10] was inactive.
Take `OCC(O)[C@@H](O)[C@H](O)[C@H](O)CO[C@H]1O[C@H](CO)[C@@H](O)[C@H](O)[C@H]1O` (some centres undefined): the Potency entry in [1], in experiment [2], in experiment [3], in experiment [5], in experiment [9] and in experiment [11] was “inactive” each time. For the same molecule, the Potency entry in experiment [13] was “inactive”. Further, the molecule was classed as inactive in experiment [4], in [6], in experiment [7], in experiment [8], in experiment [10] and in experiment [12].
As to `NC(=S)Nc1cccc2ccccc12`, the activity change, negative = cytotoxicity in experiment [1] was 1.26% [at 8.47 µM]; in [14], 9.83% [at 5.95 µM]; in experiment [7], -5.69% [at 5.95 µM]; in experiment [9], -1.16% [at 5.95 µM]. Further, the activation in experiment [2] was 0.499% [at 8.47 µM]; in experiment [4], -10.4% [at 7.08 µM]; in [5] it was -5.35% [at 8.36 µM]; in experiment [10], -6.49% [at 5.95 µM]; in experiment [16] it was 4.28% [at 6.01 µM]. The viability change, negative = cytotoxic in [3] is 1.55% [at 8.47 µM]; in [6], 10% [at 8.36 µM]; in experiment [11], 5.98% [at 6.26 µM]; in [15] it was 18.3% [at 5.95 µM]. For the same molecule, the ratio activity, negative = inhibition in [12] was -0.221% [at 6.26 µM]. For the same molecule, the activity change, negative = inhibition in [17] was -15.5% [at 6.95 µM].
`Cc1nc(-c2ccc(OCC(C)C)c(C#N)c2)sc1C(=O)O`: the Potency entry in experiment [1], in [3], in [14], in [9] and in [11] was “inactive” each time. Moreover, the Potency in experiment [2] was 29.8 nM (active). The molecule was called inactive in experiment [4], in experiment [6], in [7], in experiment [8] and in [15].
For the molecule `CC/C=C\CCCCO`, the Potency result in experiment [1], in experiment [2], in experiment [3], in experiment [14], in experiment [5] and in [9] was “inactive” throughout. The Potency result in [11] and in experiment [13] was “inactive” each time. The outcome in experiment [4], in experiment [6], in [7], in experiment [8] and in experiment [16] was inactive.
As for `NC(=O)c1ncn([C@@H]2O[C@H](CO)[C@@H](O)[C@H]2O)c1N`, the Potency entry in [1], in experiment [2], in experiment [3], in [14], in experiment [5] and in [9] was “inactive” in each case. The Potency result in experiment [11] was “inactive”. Moreover, the outcome in experiment [4], in experiment [6], in experiment [7], in [8], in experiment [16] and in [17] was inactive.
Consider `COc1cc(C(=O)N2CCOCC2)cc(OC)c1OC`, for which the Potency result in experiment [1], in experiment [2], in experiment [3], in [14], in experiment [5] and in experiment [9] was “inactive” each time. The Potency entry in experiment [11] and in [13] was “inactive” each time. Also, the call in [4], in experiment [6], in experiment [7], in experiment [8], in experiment [15] and in experiment [16] was inactive. Besides, in [17], the call was inactive.
For the molecule `CCC(C)OC(=O)N1CCCCC1CCO` (centres undefined), the Potency result in experiment [1], in experiment [2], in experiment [3], in [14], in [5] and in experiment [9] was “inactive” each time. The Potency entry in [11] and in experiment [13] was “inactive” in each case. Moreover, the call in experiment [4], in experiment [6], in experiment [7], in experiment [8], in experiment [10] and in experiment [18] was inactive. The call in [16] and in [17] was inactive.
For the molecule `CC(C)(C)N(CCO)CCO`, the Potency result in experiment [1], in experiment [2], in experiment [3], in [14], in experiment [5] and in experiment [9] was “inactive” each time. The Potency result in [11] and in experiment [13] was “inactive” in each case. For the same molecule, the molecule was classed as inactive in experiment [4], in experiment [6], in experiment [7], in experiment [8], in experiment [10] and in experiment [12]. For the same molecule, the outcome in experiment [18], in experiment [15] and in [16] was inactive.
